Calls of active or inactive are those of the source. The calls were made as follows: active = hit-call score of the fitted dose curve at least 0.9, where 1 is the maximum; inactive = score below 0.9.

The nature of one experiment: CCTE_Shafer_MEA_acute_burst_number: CCTE's Neural Acute Assay for Single-Electrode Bursts, Shafer Lab (AID 2284013). Put shortly:
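Primary rat cortical neurons on 16-electrode MEA wells, treated on DIV 13 or 15 with compound at 0.03-40 uM. Single-electrode burst count from 40-min recordings at 37 C before and after exposure; percent change from baseline per well, DMSO negative control.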
As to `CCC(C)(C)c1ccc(O)cc1`, the AC50 was 0.283 µM (active).

In the case of `[N-]=[N+]=[N-]`, the compound was classed as inactive.

For the compound `Nc1ccc2ccccc2c1`, the compound was classed as inactive.

For the compound `ClC1=C(Cl)C2(Cl)C3C(Cl)C(Cl)CC3C1(Cl)C2(Cl)Cl` (stereo not given), the compound was called inactive.

Take `CCOP(=S)(Oc1ccc([N+](=O)[O-])cc1)c1ccccc1` (stereo not given): the call was inactive.

As for `CC(C)(C)c1ccccc1OP(=O)(Oc1ccccc1)Oc1ccccc1`, the AC50 was 1.23 µM (active).

Turning to `ClC(Cl)(Cl)c1ccccc1`, the call was inactive.

With `COP(=O)(CCC(=O)NCO)OC`, the result was inactive.

Take `COCCOCCO`: the result was inactive.

`CC(Cl)(Cl)C(=O)O`: the result was inactive.

Turning to `CCC1(c2ccccc2)C(=O)N=C(O)NC1=O` (stereo not given), the result was inactive.

For the compound `Cc1ccc(N)cc1N`, the compound was classed as inactive.

Consider `O=C(O)C1C(C(=O)O)C2(Cl)C(Cl)=C(Cl)C1(Cl)C2(Cl)Cl` (stereo not given), for which the result was inactive.

`CCCCC(CC)COP(=O)(Oc1ccccc1)Oc1ccccc1` (stereo not given): the call was inactive.

For the compound `CCOc1ccc(C(C)(C)COCc2cccc(Oc3ccccc3)c2)cc1`, the outcome was inactive.

In the case of `c1ccc2c(c1)Nc1ccccc1S2`, the AC50 is 3.97 µM (active).

A further experiment in a line: CCTE_Shafer_MEA_acute_burst_duration_mean: CCTE's Neural Acute Assay for Mean Burst Duration, Shafer Lab (AID 2284014).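 Also: hits are decreases in mean burst duration relative to DMSO controls.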 Put shortly: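 Rat primary cortical neurons on 48-well MEA, treated at DIV 13 or 15 with 0.03-40 uM in at least 3 wells. Value is percent change in mean burst duration, comparing 40 min recordings at 37 C before and during exposure.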
Consider `CCC(C)(C)c1ccc(O)cc1`, for which the compound was classed as inactive.

On to `[N-]=[N+]=[N-]`, for which the result was inactive.

On to `Nc1ccc2ccccc2c1`, for which the compound was classed as inactive.

Turning to `ClC1=C(Cl)C2(Cl)C3C(Cl)C(Cl)CC3C1(Cl)C2(Cl)Cl` (stereo not given), the compound was called inactive.

`CCOP(=S)(Oc1ccc([N+](=O)[O-])cc1)c1ccccc1` (stereo not given): the call was inactive.

On to `CC(C)(C)c1ccccc1OP(=O)(Oc1ccccc1)Oc1ccccc1`, for which the outcome was inactive.

For `ClC(Cl)(Cl)c1ccccc1`, the call was inactive.

For `COP(=O)(CCC(=O)NCO)OC`, the compound was classed as inactive.

Turning to `COCCOCCO`, the compound was classed as inactive.

For the compound `CC(Cl)(Cl)C(=O)O`, the call was inactive.

For `CCC1(c2ccccc2)C(=O)N=C(O)NC1=O` (stereo not given), the compound was called inactive.

`Cc1ccc(N)cc1N`: the outcome was inactive.

In the case of `O=C(O)C1C(C(=O)O)C2(Cl)C(Cl)=C(Cl)C1(Cl)C2(Cl)Cl` (stereo not given), the result was inactive.

In the case of `CCCCC(CC)COP(=O)(Oc1ccccc1)Oc1ccccc1` (stereo not given), the compound was classed as inactive.

`CCOc1ccc(C(C)(C)COCc2cccc(Oc3ccccc3)c2)cc1`: the compound was called inactive.

Take `c1ccc2c(c1)Nc1ccccc1S2`: the AC50 was 34.9 µM (active).

A short description of another experiment: CCTE_Shafer_MEA_acute_interburst_interval_mean: CCTE's Neural Acute Assay for Mean Interburst Interval, Shafer Lab (AID 2284016).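 Also: percent change of mean interburst interval versus each well's own pre-dose baseline; curves fitted for decrease in interburst interval relative to DMSO.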 In a few lines: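 Percent change in mean single-electrode interburst interval was calculated per well from 40 min recordings before and after compound (0.03-40 uM). Recordings were made at 37 C on rat cortical cultures at DIV 13 or 15, with spikes detected at 8x rms threshold.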
As for `CCC(C)(C)c1ccc(O)cc1`, the AC50 was 0.0877 µM (active).

In the case of `[N-]=[N+]=[N-]`, the compound was classed as inactive.

As to `Nc1ccc2ccccc2c1`, the call was inactive.

Take `ClC1=C(Cl)C2(Cl)C3C(Cl)C(Cl)CC3C1(Cl)C2(Cl)Cl` (stereo not given): the compound was called inactive.

As to `CCOP(=S)(Oc1ccc([N+](=O)[O-])cc1)c1ccccc1` (stereo not given), the compound was classed as inactive.

`CC(C)(C)c1ccccc1OP(=O)(Oc1ccccc1)Oc1ccccc1`: the call was inactive.

On to `ClC(Cl)(Cl)c1ccccc1`, for which the compound was called inactive.

Consider `COP(=O)(CCC(=O)NCO)OC`, for which the call was inactive.

Turning to `COCCOCCO`, the call was inactive.

Turning to `CC(Cl)(Cl)C(=O)O`, the compound was classed as inactive.

In the case of `CCC1(c2ccccc2)C(=O)N=C(O)NC1=O` (stereo not given), the compound was called inactive.

Turning to `Cc1ccc(N)cc1N`, the result was inactive.

Regarding `O=C(O)C1C(C(=O)O)C2(Cl)C(Cl)=C(Cl)C1(Cl)C2(Cl)Cl` (stereo not given), the call was inactive.

With `CCCCC(CC)COP(=O)(Oc1ccccc1)Oc1ccccc1` (stereo not given), the compound was classed as inactive.

Consider `CCOc1ccc(C(C)(C)COCc2cccc(Oc3ccccc3)c2)cc1`, for which the AC50 was 23.1 µM (active).

For `c1ccc2c(c1)Nc1ccccc1S2`, the AC50 was 4.14 µM (active).

Another experiment can be described thus: CCTE_Shafer_MEA_acute_burst_percentage_mean: CCTE's Neural Acute Assay for Percentage of Spikes in a Burst, Shafer Lab (AID 2284017).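 As to AC50: curve fitted for loss of signal so potency reflects decreased burst percentage.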 Put shortly: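 Well-level mean burst percentage from a 40-min recording after compound (0.03-40 uM) expressed as percent change from a 40-min baseline at 37C. Cultures: primary rat cortical neurons on MEA, dosed on DIV 13 or 15; fitted downward relative to DMSO.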
Turning to `CCC(C)(C)c1ccc(O)cc1`, the AC50 is 9.06 µM (active).

For the compound `[N-]=[N+]=[N-]`, the outcome was inactive.

Consider `Nc1ccc2ccccc2c1`, for which the compound was classed as inactive.

Consider `ClC1=C(Cl)C2(Cl)C3C(Cl)C(Cl)CC3C1(Cl)C2(Cl)Cl` (stereo not given), for which the AC50 is 0.29 µM (active).

On to `CCOP(=S)(Oc1ccc([N+](=O)[O-])cc1)c1ccccc1` (stereo not given), for which the call was inactive.

As to `CC(C)(C)c1ccccc1OP(=O)(Oc1ccccc1)Oc1ccccc1`, the AC50 was 6.79 µM (active).

`ClC(Cl)(Cl)c1ccccc1`: the result was inactive.

With `COP(=O)(CCC(=O)NCO)OC`, the call was inactive.

Turning to `COCCOCCO`, the compound was called inactive.

As to `CC(Cl)(Cl)C(=O)O`, the call was inactive.

`CCC1(c2ccccc2)C(=O)N=C(O)NC1=O` (stereo not given): the compound was called inactive.

For the compound `Cc1ccc(N)cc1N`, the compound was classed as inactive.

`O=C(O)C1C(C(=O)O)C2(Cl)C(Cl)=C(Cl)C1(Cl)C2(Cl)Cl` (stereo not given): the compound was classed as inactive.

Take `CCCCC(CC)COP(=O)(Oc1ccccc1)Oc1ccccc1` (stereo not given): the AC50 is 23.7 µM (active).

Turning to `CCOc1ccc(C(C)(C)COCc2cccc(Oc3ccccc3)c2)cc1`, the AC50 is 25.4 µM (active).

On to `c1ccc2c(c1)Nc1ccccc1S2`, for which the AC50 was 25.8 µM (active).

A further experiment is described as follows: CCTE_Shafer_MEA_acute_burst_percentage_std: CCTE's Neural Acute Assay for Standard Deviation of Burst Percentage, Shafer Lab (AID 2284018).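 Also: fitted in the negative direction so actives lower burst percentage SD.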 Put shortly:
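Rat primary cortical neurons on 48-well MEAs, DIV 13 or 15, 37 C. 40-min baseline then 40-min recording with compound (0.03-40 uM); well-level SD of per-electrode burst spike percentage, expressed as percent change from baseline.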
As to `CCC(C)(C)c1ccc(O)cc1`, the compound was called inactive.

In the case of `[N-]=[N+]=[N-]`, the compound was called inactive.

`Nc1ccc2ccccc2c1`: the compound was classed as inactive.

Turning to `ClC1=C(Cl)C2(Cl)C3C(Cl)C(Cl)CC3C1(Cl)C2(Cl)Cl` (stereo not given), the outcome was inactive.

For the compound `CCOP(=S)(Oc1ccc([N+](=O)[O-])cc1)c1ccccc1` (stereo not given), the call was inactive.

Take `CC(C)(C)c1ccccc1OP(=O)(Oc1ccccc1)Oc1ccccc1`: the AC50 is 5 µM (active).

For the compound `ClC(Cl)(Cl)c1ccccc1`, the compound was called inactive.

Turning to `COP(=O)(CCC(=O)NCO)OC`, the compound was called inactive.

Turning to `COCCOCCO`, the compound was called inactive.

Regarding `CC(Cl)(Cl)C(=O)O`, the result was inactive.

In the case of `CCC1(c2ccccc2)C(=O)N=C(O)NC1=O` (stereo not given), the call was inactive.

`Cc1ccc(N)cc1N`: the result was inactive.

`O=C(O)C1C(C(=O)O)C2(Cl)C(Cl)=C(Cl)C1(Cl)C2(Cl)Cl` (stereo not given): the compound was classed as inactive.

`CCCCC(CC)COP(=O)(Oc1ccccc1)Oc1ccccc1` (stereo not given): the AC50 was 15 µM (active).

As for `CCOc1ccc(C(C)(C)COCc2cccc(Oc3ccccc3)c2)cc1`, the compound was called inactive.

With `c1ccc2c(c1)Nc1ccccc1S2`, the compound was classed as inactive.

As usually defined, the AC50 is the midpoint of the concentration-response curve, whichever way the signal moves.

The values are drawn from PubChem BioAssay (EPA / NIEHS).
